The record followed here is PubChem BioAssay.

Calls of active or inactive are those of the source.

The test system of experiment [1] is Human papillomavirus type 1a protein E7 (residues 44-93). Put plainly: HPV1a E7 fragment binders on microarrays, primary screen, biochemical, small-molecule microarray, residues 44-93, 635 nm fluorescence (AID 1108).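 Further: E7 fragment applied at 1 µg/mL in TBST for 1 h at 4 C; score combines spot fluorescence with its signal to noise ratio.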 Conditions: small-molecule microarray binding, fluorescence 635 nm; higher = more signal.
A short description of experiment [2]: modulators of HCV replicon luciferase signal, primary screen, HCV replication inhibitor project, Huh7 cells, luciferase reporter (AID 1109).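 Further: huh7 hepatoma cells harbouring a luciferase neomycin HCV replicon reporter; luciferase luminescence as measure of HCV replicon replication; test concentration not given here.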 Conditions: 48 h, higher = more signal. (In antiviral work, replicon cells carry a viral genome segment that copies itself.)
For experiment [3], the target named is Left-right determination factor 2 (Homo sapiens) (UniProt O00292). Put plainly: LEFTY2 binders on small-molecule microarrays, primary screen, biochemical, small-molecule microarray, 635 nm fluorescence scan (AID 1110). The following applies: LEFTY2 binding, higher = more signal.
Chain of Left-right determination factor 2 (Homo sapiens) (O00292 whole entry, looked up): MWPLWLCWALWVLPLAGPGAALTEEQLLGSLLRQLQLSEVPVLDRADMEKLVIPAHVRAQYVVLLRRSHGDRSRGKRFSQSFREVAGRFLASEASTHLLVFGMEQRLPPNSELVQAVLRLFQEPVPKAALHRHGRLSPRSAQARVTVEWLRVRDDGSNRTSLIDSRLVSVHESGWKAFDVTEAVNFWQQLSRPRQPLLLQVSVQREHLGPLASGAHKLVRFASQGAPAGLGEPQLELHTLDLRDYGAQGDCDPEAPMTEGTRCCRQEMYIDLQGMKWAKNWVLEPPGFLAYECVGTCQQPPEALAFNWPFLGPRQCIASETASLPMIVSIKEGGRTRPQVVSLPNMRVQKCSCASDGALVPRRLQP
Experiment [4] has as its target Calmodulin-1 (Homo sapiens) (UniProt P0DP23). As to the kind of experiment: CALM1 binders on microarrays, EGTA buffer, profiling panel, biochemical, small-molecule microarray, Cy5-labelled CALM1 (AID 1111).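 Further: labelled calmodulin applied in Tris saline Tween buffer holding calcium plus EGTA and DTT.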 Conditions: Cy5-CALM1 binding fluorescence, higher = more signal.
Experiment [5] shares this target. Put plainly: calcium-bound CALM1 binders on microarrays, profiling panel, artefact control for SMM control-protein annotation, biochemical, small-molecule microarray, Cy5-labelled CALM1, plus calcium (AID 1112).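 Further: score merges spot fluorescence with signal to noise from triplicate slides.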 Conditions: Cy5-CALM1 binding fluorescence, higher = more signal.
The nature of experiment [6]: small-molecule microarray binders of probe aWnt5a, primary screen, biochemical, biotinylated probe, 635/667 nm fluorescence (AID 1113).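 Further: score merges 667 nm fluorescence intensity with signal-to-noise per printed feature.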 The following applies: higher = more signal.
A short description of experiment [7]: small-molecule microarray binders of probe aShh, primary screen, biochemical, biotinylated probe, 635/667 nm fluorescence (AID 1114).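 Further: probe is biotin-labelled aShh protein from a stem cell growth factor screen; measures binding of labelled protein to compounds printed on the slide; score merges feature fluorescence at 667 nm with signal-to-noise.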 The following applies: higher = more signal.
The nature of experiment [8]: small-molecule microarray binders of probe aNog, primary screen, biochemical, biotinylated probe, 635/667 nm fluorescence (AID 1115).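 Further: probe is biotinylated aNog protein used at 0.15 µg/mL for 1 h at 4 C; z-score combines 667 nm fluorescence of each spot with its signal to noise.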 The following applies: higher = more signal.
For experiment [9], the target named is Torsin-1A-interacting protein 1 (Homo sapiens) (UniProt Q5JTV8). Put plainly: LAP1 binders from COS7 cell lysate, primary screen, small-molecule microarray, 635/667 nm fluorescence (AID 1116). Conditions: COS7-hLAP1 lysate binding, 635 nm fluorescence, higher = more signal.
Chain of Torsin-1A-interacting protein 1 (Homo sapiens) (Q5JTV8 whole entry, looked up): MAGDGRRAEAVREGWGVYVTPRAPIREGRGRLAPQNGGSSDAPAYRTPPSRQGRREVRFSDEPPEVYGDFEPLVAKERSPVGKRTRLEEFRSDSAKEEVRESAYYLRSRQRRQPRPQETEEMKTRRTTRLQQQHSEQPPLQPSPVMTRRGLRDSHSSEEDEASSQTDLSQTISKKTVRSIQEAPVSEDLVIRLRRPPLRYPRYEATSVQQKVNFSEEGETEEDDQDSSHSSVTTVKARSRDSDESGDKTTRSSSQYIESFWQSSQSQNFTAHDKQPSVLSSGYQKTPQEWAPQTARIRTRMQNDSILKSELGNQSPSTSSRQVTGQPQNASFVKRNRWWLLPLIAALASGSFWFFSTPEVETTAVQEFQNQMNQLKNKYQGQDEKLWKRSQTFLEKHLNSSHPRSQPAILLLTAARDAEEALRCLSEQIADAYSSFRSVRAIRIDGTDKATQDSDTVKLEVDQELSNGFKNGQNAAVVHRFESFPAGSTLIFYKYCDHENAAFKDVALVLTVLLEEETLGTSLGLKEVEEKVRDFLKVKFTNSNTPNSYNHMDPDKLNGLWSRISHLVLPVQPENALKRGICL
Experiment [10] addresses Alpha-bungarotoxin (Bungarus multicinctus) (UniProt P60615). As to the kind of experiment: alpha-bungarotoxin binders on microarray, profiling panel, artefact control for SMM control protein annotation, biochemical, small-molecule microarray, Alexa647 label, 635/667 nm fluorescence (AID 1117). The following applies: alpha-BTX-A647 binding fluorescence, higher = more signal.

Another experiment addresses Albumin (Bos taurus) (UniProt P02769). Put plainly: bovine serum albumin binders on microarray, profiling panel, artefact control for SMM control protein annotation, biochemical, small-molecule microarray, Alexa647 label, 635/667 nm fluorescence (AID 1118).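 Further: score merges 667 nm emission intensity and signal-to-noise per printed compound spot.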 Conditions: BSA-A647 binding, fluorescence 635 nm, higher = more signal.
Experiment [11] can be described thus: small-molecule microarray binders of probe aXIP, primary screen, biochemical, NeuroSMM set, 635/667 nm fluorescence (AID 1119).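 Further: probe is the protein aXip251-270 applied at 1 µg/mL to compound-printed slides; binding of probe to printed compounds measured as 667 nm fluorescence plus signal to noise.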 The following applies: higher = more signal, called active from +8 up or from −8 down.
A short description of experiment [12]: small-molecule binders of probe aNOTCH3, primary screen, biochemical, small-molecule microarray, 635/667 nm fluorescence (AID 1120).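 Further: probe is a biotin-tagged antibody raised against NOTCH3 rather than NOTCH3 protein; score merges spot fluorescence near 667 nm with spot signal to noise.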 The following applies: higher = more signal.
The nature of experiment [13]: small-molecule binders of probe aNOTCH2, primary screen, biochemical, small-molecule microarray, 635/667 nm fluorescence (AID 1121).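 Further: score merges feature fluorescence read at 667 nm with its signal to noise.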 Conditions: higher = more signal.
Experiment [14] concerns the target Carbonic anhydrase 2 (Homo sapiens) (UniProt P00918). As to the kind of experiment: CAII small-molecule binders, profiling panel, biochemical, small-molecule microarray, Alexa647-labelled CAII (AID 1122). The following applies: CAII-A647 binding fluorescence, higher = more signal.
A short description of experiment [15]: COS7 lysate on small-molecule microarray, probe aHis, 635 nm (AID 1123).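 Further: z-score combines 667nm fluorescence intensity with signal-to-noise per printed compound spot.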 The following applies: COS7 cell lysate, fluorescence, higher = more signal.
A short description of experiment [16]: compound binding in COS7 lysate, probe aLAP1, primary screen, cell lysate, small-molecule microarray (AID 1124).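 Further: lysate comes from COS7 cells expressing LAP1 and is applied at 0.3 µg/mL; score merges spot fluorescence near 667 nm with signal-to-noise over triplicate slides.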 Conditions: probe aLAP1, fluorescence, higher = more signal.
Another experiment relates to Sam68 (KHDRBS1). Put plainly: Sam68 small-molecule binders, primary screen, biochemical, small-molecule microarray, 635 nm fluorescence (AID 1125).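 Further: score merges 667 nm channel intensity with signal to noise over triplicate slides.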 The following applies: small-molecule microarray binding, higher = more signal.
For experiment [17], the system named is Chordin-like protein 2 (CHRDL2). Put plainly: CHRDL2 small-molecule binders, primary screen, biochemical, small-molecule microarray, 635 nm fluorescence (AID 1126).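 Further: printed compound slides probed with Chrdl2 protein at 4 µg/mL for 1 h at 4 C; score merges 667 nm emission intensity with signal to noise over three replicate slides.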 The following applies: small-molecule microarray binding, fluorescence 635 nm; higher = more signal.
The target of experiment [18] is Concanavalin-A (Canavalia ensiformis) (UniProt P02866). Put plainly: ConA small-molecule binders, primary screen, artefact control for SMM control protein annotation, biochemical, small-molecule microarray, Alexa647 label, 635 nm (AID 1127).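 Further: z combines 667 nm emission intensity with signal-to-noise across three replicate slides.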 The following applies: ConA-A647 binding fluorescence, higher = more signal.
Chain of Concanavalin-A (Canavalia ensiformis) (P02866 whole entry, looked up): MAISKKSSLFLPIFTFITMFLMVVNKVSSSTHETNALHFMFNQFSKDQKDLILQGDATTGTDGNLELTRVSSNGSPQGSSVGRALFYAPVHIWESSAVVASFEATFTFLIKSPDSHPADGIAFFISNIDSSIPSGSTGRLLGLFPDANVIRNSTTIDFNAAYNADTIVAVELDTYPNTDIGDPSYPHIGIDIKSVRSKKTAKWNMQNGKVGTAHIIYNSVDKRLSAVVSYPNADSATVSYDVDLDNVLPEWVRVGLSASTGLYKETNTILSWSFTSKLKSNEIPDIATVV

Chain of Alpha-bungarotoxin (Bungarus multicinctus) (P60615 whole entry, looked up): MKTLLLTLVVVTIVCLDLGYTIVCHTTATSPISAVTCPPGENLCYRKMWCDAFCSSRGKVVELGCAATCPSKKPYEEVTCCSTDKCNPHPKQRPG
Chain of Albumin (Bos taurus) (P02769 whole entry, looked up): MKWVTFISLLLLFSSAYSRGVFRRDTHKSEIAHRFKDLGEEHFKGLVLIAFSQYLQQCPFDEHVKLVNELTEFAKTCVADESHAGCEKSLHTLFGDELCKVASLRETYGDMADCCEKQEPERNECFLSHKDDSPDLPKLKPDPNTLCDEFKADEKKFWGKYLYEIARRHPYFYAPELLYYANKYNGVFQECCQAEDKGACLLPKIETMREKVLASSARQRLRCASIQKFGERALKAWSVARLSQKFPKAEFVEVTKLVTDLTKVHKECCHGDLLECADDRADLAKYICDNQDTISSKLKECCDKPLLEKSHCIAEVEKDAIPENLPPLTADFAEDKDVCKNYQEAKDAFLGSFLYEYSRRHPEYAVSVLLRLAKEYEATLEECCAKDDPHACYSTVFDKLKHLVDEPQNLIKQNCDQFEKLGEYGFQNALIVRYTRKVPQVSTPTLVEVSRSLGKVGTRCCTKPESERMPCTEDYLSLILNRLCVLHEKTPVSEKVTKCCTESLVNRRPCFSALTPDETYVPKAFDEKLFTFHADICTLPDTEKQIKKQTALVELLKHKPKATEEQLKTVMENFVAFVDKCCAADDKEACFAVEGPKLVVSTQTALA

As to `COc1ccc(CCNC(=O)[C@@H]2c3ccccc3C(=O)N(Cc3ccccc3C(F)(F)F)[C@H]2c2ccc(CO)cc2)cc1`, the composite z-score in experiment [1] was 1.47; in [3], -1.27; in experiment [4] it was -0.22; in experiment [5], -0.181; in experiment [6], -0.0735; in experiment [7], -0.154. Also, the composite z-score is -0.559 in [8]; 0.381 in experiment [9]; -0.278 in experiment [10]; -0.187 in the experiment with Albumin (Bos taurus); -0.246 in [12]; -0.0664 in [13]. Also, the composite z-score in experiment [14] is 0.466; in experiment [15], 1.29; in experiment [16], 0.57; with Sam68 (KHDRBS1), 0.501; in experiment [17], -1.34; in experiment [18], -0.272. In addition, the z-score in [2] is -1.2. Besides, in experiment [11], the composite Z-score was 1.36 (inactive).
Take `COCCOC(=O)N1C(=O)[C@@]2(c3cc(C#CCCO)ccc31)[C@H](C(=O)N1CCc3cc(OC)c(OC)cc3C1)[C@H]1C(=O)O[C@H](c3ccccc3)[C@H](c3ccccc3)N1[C@@H]2c1ccc(OCCO)cc1`: the composite z-score in [1] was 1.32; in [3] it was 0.887; in experiment [4], 0.842; in experiment [5] it was 0.224; in experiment [6] it was -0.0731; in experiment [7], -0.304. The composite z-score in [8] is 0.299; in [9], 0.868; in [10], 0.826; with Albumin (Bos taurus), 0.455; in [12], 0.19; in [13] it was -0.147. Also, the composite z-score in experiment [14] is 0.476; in experiment [15], 1.54; in experiment [16], 0.765; in the experiment on Sam68 (KHDRBS1), 1.3; in [17] it was 0.956; in experiment [18], 1.09. Besides, in [2], the z-score is -1.32. The composite Z-score in experiment [11] was 0.552 (inactive).
Regarding `[N-]=[N+]=NCc1ccccc1[C@H]1OC(c2ccc(OCCCO)cc2)=N[C@@]1(Cc1ccccc1N=[N+]=[N-])C(=O)N1CCCCC1`, the composite z-score in experiment [1] was 1.46; in experiment [3], 0.291; in experiment [4], 1; in experiment [5], 0.289; in experiment [6], 0.132; in experiment [7], -0.157. Also, the composite z-score in experiment [8] was 1.76; in [9] it was 1.44; in [10] it was 1.3; with Albumin (Bos taurus), -0.0584; in experiment [12] it was 0.374; in experiment [13], 0.104. Besides, the composite z-score was 0.559 in [14]; 2.97 in experiment [15]; 0.608 in experiment [16]; 1.29 in the experiment with Sam68 (KHDRBS1); 0.0975 in experiment [17]; 0.988 in experiment [18]. Moreover, the z-score in experiment [2] was -2.19. In addition, in experiment [11], the composite Z-score is -0.202 (inactive).
Regarding `COC(=O)[C@@]1(Cc2ccc(OC)cc2)[C@H]2c3cc(C(=O)N(C)C)n(CCF)c3C[C@H]2CN1C(=O)c1ccccc1`, the composite z-score in [1] was 0.528; in [3], 0.216; in experiment [4] it was 2.13; in experiment [5], 1.02; in experiment [6], 0.027; in experiment [7] it was 0.675. In addition, the composite z-score in [8] is 1.82; in experiment [9], 1.01; in experiment [10] it was 1.79; with Albumin (Bos taurus), 1.01; in [12], 0.292; in experiment [13], -0.0015. Moreover, the composite z-score was 0.793 in [14]; 2.96 in [15]; 0.721 in experiment [16]; 1.32 with Sam68 (KHDRBS1); -0.499 in experiment [17]; 1.21 in experiment [18]. Also, the z-score in experiment [2] was -1.83. For the same compound, the composite Z-score in experiment [11] was 1.22 (inactive).
With `O=C1O[C@@H](c2ccccc2)[C@@H](c2ccccc2)N2[C@@H](c3ccc(O)cc3)[C@]3(C(=O)Nc4ccc(C#CC5=CCCCC5)cc43)[C@@H](C(=O)Nc3nc4ccccc4s3)[C@H]12`, the composite z-score was 1.4 in experiment [1]; 1.25 in experiment [3]; 1.48 in [4]; -0.18 in [5]; 0.428 in [6]; 0.368 in experiment [7]. Moreover, the composite z-score in experiment [8] stood at 2.02; in experiment [9], 0.825; in experiment [10], 1.87; in the experiment with Albumin (Bos taurus), 0.787; in experiment [12], 0.887; in experiment [13], 0.47. For the same compound, the composite z-score was determined as 0.58 in experiment [14]; 2.03 in [15]; 0.784 in experiment [16]; 1.29 in the experiment on Sam68 (KHDRBS1); 0.842 in experiment [17]; 1.1 in experiment [18]. Besides, in experiment [2], the z-score was -0.99. Moreover, the composite Z-score in experiment [11] is -0.199 (inactive).
On to `C=C[C@H](C)[C@H](OC(=O)Nc1ccc(SC)cc1)c1ccc(O)c2ccccc12`, for which the composite z-score is -1.97 in experiment [1]; -0.256 in experiment [3]; -0.413 in [4]; 0.273 in [5]; -0.325 in [6]; 0.0952 in experiment [7]. In addition, the composite z-score in experiment [8] was -0.383; in experiment [9], -0.0193; in experiment [10] it was -0.385; with Albumin (Bos taurus), 0.801; in experiment [12], -0.311; in experiment [13], -0.192. Also, the composite z-score in [14] is 0.736; in experiment [15], 0.518; in [16] it was -0.0167; in the experiment on Sam68 (KHDRBS1) it was -0.581; in [17] it was -0.0707; in experiment [18], -0.252. The z-score in [2] is -0.766. Further, in experiment [11], the composite Z-score was -0.53 (inactive).
